Records with an inconclusive call do not appear. Calls of active or inactive are those of the source. How the source made its calls: active means hit-call score of the fitted dose curve at least 0.9, where 1 is the maximum; inconclusive means response in the unintended direction; inactive means score below 0.9.

Glycogen synthase kinase-3 beta (Homo sapiens), sequence (P49841 whole entry, looked up): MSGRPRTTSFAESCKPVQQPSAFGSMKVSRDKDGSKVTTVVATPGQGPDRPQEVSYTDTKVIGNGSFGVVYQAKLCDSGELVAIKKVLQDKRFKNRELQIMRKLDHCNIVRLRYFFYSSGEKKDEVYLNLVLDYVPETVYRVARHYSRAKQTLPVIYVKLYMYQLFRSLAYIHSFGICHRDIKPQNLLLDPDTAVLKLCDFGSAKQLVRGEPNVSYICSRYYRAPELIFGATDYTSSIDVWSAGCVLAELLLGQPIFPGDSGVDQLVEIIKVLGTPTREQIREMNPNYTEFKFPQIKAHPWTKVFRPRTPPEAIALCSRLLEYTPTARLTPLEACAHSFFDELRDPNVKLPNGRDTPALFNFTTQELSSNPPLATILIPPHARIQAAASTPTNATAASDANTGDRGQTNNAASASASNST

This test deals with Glycogen synthase kinase-3 beta (Homo sapiens) (UniProt P49841). The test can be described thus: NVS_ENZ_hGSK3b: NovaScreen (NVS) Enzymatic Assay for human Glycogen Synthase Kinase-3 beta (GSK3b) (AID 2283165). A digest of the protocol:
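Recombinant enzyme with specific fluorescent substrate, 1 h, product separated by electrophoretic mobility shift. Primary duplicate screen at 25 uM; actives (e.g. 30% inhibition) followed in singleton concentration-response to 50 uM. Signal loss fitted versus DMSO.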
`CN(C)c1ccc(Cc2ccc(N(C)C)cc2)cc1`: the compound was called inactive.

On to `O=C1OC(=O)C2C3C=CC(C3)C12` (stereo unspecified), for which the result was inactive.

For `CCCCCCCCO`, the compound was called inactive.

For `CC[C@H](C)C(=O)O[C@H]1C[C@@H](C)C=C2C=C[C@H](C)[C@H](CC[C@@H]3C[C@@H](O)CC(=O)O3)[C@H]21`, the outcome was inactive.

For `Clc1nc(Cl)c(Cl)c(Cl)c1Cl`, the compound was called inactive.

With `CC1(C)C(=O)N(Br)C(=O)N1Br`, the compound was classed as inactive.

With `COc1cccc(-c2ccc(/C=C\CN3CCCCCC3)cc2Cl)c1`, the call was inactive.

With `CC(C)=CCC/C(C)=C/CO`, the compound was classed as inactive.

As to `COCCOc1cc2cc(C(=O)NC3CCN(C(C)C)CC3)n(CC(=O)Nc3ccc(Cl)cn3)c2cn1`, the compound was called inactive.

With `CCOC(=O)COc1ccc2c(c1)CC(NCC(O)c1cccc(Cl)c1)CC2` (stereo unspecified), the compound was classed as inactive.

With `CC(C)=CCCC(C)CCO` (stereo unspecified), the result was inactive.

Regarding `O=P(OC(CCl)CCl)(OC(CCl)CCl)OC(CCl)CCl`, the result was inactive.

`Nc1nc2ncc(CNc3ccc(C(=O)N[C@@H](CCC(=O)O)C(=O)O)cc3)nc2c(=O)[nH]1`: the AC50 is 41.1 µM (active).

Consider `COc1ccc2sc(C(=O)Nc3nnn[nH]3)c(OC(C)C)c2c1`, for which the AC50 is 1.42 µM (active).

As to `Cc1ccc(N)cc1O`, the compound was classed as inactive.

Consider `CN(C)c1ccc(N=NS(=O)(=O)O)cc1`, for which the compound was classed as inactive.

On to `CC(C)=CCCC(C)=CC=O`, for which the call was inactive.

For `O=C(O)c1cc(N=Nc2ccc(S(=O)(=O)Nc3ccccn3)cc2)ccc1O`, the call was inactive.

Turning to `Cc1ccc(S(=O)(=O)O)cc1C`, the result was inactive.

For the compound `CCCC(=O)OCC`, the compound was called inactive.

For `CCc1cc(SCc2sc(-c3ccc(C(F)(F)F)cc3)nc2CN2CCN(c3ccc(OC)cc3)CC2)ccc1OCC(=O)O`, the outcome was inactive.

The record behind these values is PubChem BioAssay (EPA / NIEHS).
